The campaign covered roughly 2,100 compounds. About 30 (1%) were called active.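 Rule for the calls: active = compounds whose mean binding response over two repeats is below 75% of the DMSO control; inactive = the rest.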 Not all results are given here.
The compounds below were run against Desmoglein-3 (Homo sapiens) (UniProt P32926) (assay: blockers of pemphigus antibody–desmoglein-3 interaction – biochemical, cherry pick 1, bead-based, flow cytometry, confirmation (AID 588466;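 note: 100% = 2% DMSO vehicle and 0% = excess soluble DSG3 blocking control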)). Settings: Protein G beads with DSG3, scFv-GFP binding, at 10 µM, stronger effect = lower value.
Desmoglein-3 (Homo sapiens), sequence (P32926 whole entry, looked up): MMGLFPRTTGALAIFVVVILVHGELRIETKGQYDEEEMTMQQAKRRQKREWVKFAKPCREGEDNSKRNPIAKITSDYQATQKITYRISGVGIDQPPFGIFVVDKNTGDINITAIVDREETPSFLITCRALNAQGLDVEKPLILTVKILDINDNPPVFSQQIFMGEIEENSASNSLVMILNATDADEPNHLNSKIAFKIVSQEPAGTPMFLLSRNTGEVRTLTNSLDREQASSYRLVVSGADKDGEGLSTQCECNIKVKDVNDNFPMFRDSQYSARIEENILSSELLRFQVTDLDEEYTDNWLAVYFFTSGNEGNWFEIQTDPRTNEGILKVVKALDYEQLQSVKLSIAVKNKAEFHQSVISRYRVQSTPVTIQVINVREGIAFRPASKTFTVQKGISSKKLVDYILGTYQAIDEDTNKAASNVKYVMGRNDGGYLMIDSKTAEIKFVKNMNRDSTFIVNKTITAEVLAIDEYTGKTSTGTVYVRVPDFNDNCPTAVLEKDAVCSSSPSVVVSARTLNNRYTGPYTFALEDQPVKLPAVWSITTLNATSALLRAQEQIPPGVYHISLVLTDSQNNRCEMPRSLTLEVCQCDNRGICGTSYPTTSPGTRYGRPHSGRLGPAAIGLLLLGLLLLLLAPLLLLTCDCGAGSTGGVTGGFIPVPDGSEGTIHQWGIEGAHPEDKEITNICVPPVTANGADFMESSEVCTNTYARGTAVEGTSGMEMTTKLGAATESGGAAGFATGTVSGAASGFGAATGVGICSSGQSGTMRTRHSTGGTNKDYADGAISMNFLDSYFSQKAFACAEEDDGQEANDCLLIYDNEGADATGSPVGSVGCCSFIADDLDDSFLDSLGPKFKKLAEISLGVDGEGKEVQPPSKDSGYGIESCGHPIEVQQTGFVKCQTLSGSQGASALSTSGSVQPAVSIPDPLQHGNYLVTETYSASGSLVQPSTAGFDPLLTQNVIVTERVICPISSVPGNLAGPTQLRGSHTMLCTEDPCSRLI

Binding response (% of DMSO), inactive:
O=C(COc1ccccc1Cl)NCCNC(=O)c1ccccn1 101%
Cc1ccc(/C=N/N2CCN(c3ccc(Cl)cc3)CC2)o1 101%
COC(=O)c1ccc(NC(=O)COc2ccc3c(c2)OCO3)cc1 102%
NS(=O)(=O)c1ccc(NC(=O)c2ccc(F)cc2F)c(NC(=O)c2ccc(F)cc2F)c1 104%
CCOC(=O)CSc1nnc(-c2ccccc2NC(=O)c2ccccc2)o1 95%
CN(C)S(=O)(=O)c1cccc(NC(=O)COC(=O)c2cc3ccccc3oc2=O)c1 90.6%
Cc1ccc(C)n1NC(=O)c1cccs1 91.4%
CCOc1cc(S(=O)(=O)Nc2ccc(Cl)cn2)ccc1F 112%
CCN(CC)CCn1c2c(c(SCC(=O)Nc3ccc(C)c(F)c3)nc1=O)CCC2 103%
COc1ccc(-c2ccc(-c3nc4c(c(=O)[nH]c(=O)n4Cc4ccccc4)n3C)o2)c([N+](=O)[O-])c1 87.1%
Cc1ccc(N2CCN(S(=O)(=O)c3nnc(NC(=O)c4ccccc4)s3)CC2)cc1 98.7%
CCOc1ccc(/C(O)=C2/C(=O)C(=O)N(c3cc(C)on3)C2c2ccc(C(=O)OC)cc2)cc1 (centres undefined) 98.1%
CCc1nnc(NC(=O)CCC(=O)NCc2ccccc2Cl)s1 97.5%
COc1ccc(Oc2nnc(-c3ccccc3)cc2C#N)cc1 94.9%
COc1ccc(C(=O)NCc2ccc(C)cc2)cc1S(=O)(=O)N1CCCC1 105%
COC(=O)c1ccc(N(C(=O)CNC(=O)c2ccco2)C(C(=O)NCC2CCCO2)c2ccc(OC)c(OC)c2)cc1 (centres undefined) 104%
CC(=O)Nc1ccc(S(=O)(=O)NCc2ccc3c(c2)cc(C)n3C)cc1 99.3%
Cc1cc(NC(=O)CSc2nccn2-c2ccc(Cl)cc2)no1 103%
CSc1ccccc1OCc1cc(C(=O)N2CCN(Cc3nccn3C)CC2)no1 106%
Clc1ccc(-[n+]2c(-c3cccc(Br)c3)[nH]c3nc4ccccc4nc32)cc1 90.4%
CCOc1ccccc1NS(=O)(=O)c1ccc2[nH]c(=O)[nH]c2c1 89.3%
CC(=O)c1cc2c(cc1NC(=O)c1ccc(Cl)cc1)OCCO2 87.5%
Cc1ccc(S(=O)(=O)N2CCCCC2)cc1NC(=O)CCNC(=O)c1ccccc1Cl 98.5%
Cc1cc(C)n2c(SCC(=O)N3CCN(S(=O)(=O)c4ccc(Cl)cc4)CC3)nnc2n1 92.2%
CCc1nnc(NC(=O)CCN(c2ccc(C)cc2)S(=O)(=O)c2ccccc2)s1 103%
O=c1c2nnn(Cc3ccc(Cl)cc3)c2ncn1Cc1ccc(F)cc1 93.7%
Clc1ccc(-n2ncc3c(NCc4cccnc4)ncnc32)cc1Cl 91.8%
CCCCCC(=O)N1C[C@@H](O)[C@H](n2cc(-c3ccc(F)cc3)nn2)C[C@@H]1c1ccc(OC)cc1 99.7%
O=C1CSC(c2ccncc2)N1Cc1ccco1 (centres undefined) 106%
CCOc1ccc(C(=O)Nc2cccc3cccnc23)cc1 93%
COC(=O)c1oc2ccc(Cl)cc2c1NC(C)=O 100%
O=C(O)C1(Nc2ccc(Br)cc2)CCCC1 98.6%
CCCCSc1nnc(-c2ccc(NC(=O)CCc3ccccc3)cc2)n1C 104%
COc1ccc(S(=O)(=O)N2CCCCCC2)cc1N 100%
CCc1ccc(Cn2nnc(C(=O)Nc3ccc(OC)cc3OC)c2N)cc1 96.2%
CN(c1ccc(C(=O)NC2CC3CCC2C3)cc1)S(C)(=O)=O (centres undefined) 101%
COc1ccc(CC(=O)Nc2cccc(C(=O)NN3C(=O)c4ccccc4C3=O)c2C)cc1 102%
Nc1cccc(C(=O)c2ccccc2C(=O)O)c1 98.2%
CCOC(=O)c1sc(NC(=O)C(CC)Sc2nccn2C)nc1C (centres undefined) 105%
Cc1ccc(NC(=O)COc2ccc3c(c2)OCO3)c(Cl)c1 98.1%
NC(=O)CC(NC(=O)Cc1cccc2ccccc12)c1ccc(NCCOc2ccccc2)c([N+](=O)[O-])c1 (centres undefined) 104%
COC(=O)[C@]1(C)N[C@H](CN(C)C(=O)Nc2ccc(OC)cc2)[C@@H]2C(=O)N(C)C(=O)[C@@H]21 95.3%
COCC(C)n1c(C)cc(C(=O)COC(=O)c2nn(C)c(=O)c3ccccc23)c1C (centres undefined) 98.2%
Cc1ccc(NC(=O)CN2C(=O)NC(Cc3c[nH]c4ccccc34)C2=O)cc1S(=O)(=O)N1CCCCC1 (centres undefined) 102%
CC1=C(C(N)=O)C(c2cccnc2)n2nc(SCc3ccccc3Cl)nc2N1 (centres undefined) 103%
C[C@H]1COC(=O)[C@@H](Cc2ccc(F)cc2)CC/C=C/C[C@@H](CC(=O)N(CCO)Cc2ccccc2)C(=O)N1 104%
O=C(Nc1ccc(N2CCN(C(=O)c3ccccc3)CC2)cc1)c1cc2ccccc2o1 93.8%
O=C(c1cnn(-c2nc3ccccc3s2)c1)c1ccccc1O 102%
CCOC(=O)c1c(-c2ccccc2)c[nH]c1C 97.4%
COc1ccc(OC)c(NC(=O)NCCc2cccc(Cl)c2)c1 100%
CCc1cc2cc3c(cc2nc1SCC(=O)Nc1cc(C)on1)OCO3 103%
Cc1nc(N)sc1-c1csc(Nc2ncccn2)n1 95.9%
COc1ccc(-c2csc(NC(=O)c3cc(C)on3)c2C#N)cc1OC 97.8%
O=C(Oc1cccc(C(=S)N2CCOCC2)c1)c1ccccc1 94.4%
Cc1ccc(-n2nc3c(c2NC(=O)c2ccc(Br)o2)CSC3)c(C)c1 95.6%
CC(C)c1ccccc1NS(=O)(=O)N(C)C 99.3%
COc1ccc(S(=O)(=O)N2CCN(CC(=O)Nc3cc(Cl)ccc3Cl)CC2)cc1 95%
CCOC(=O)c1cccc(NC(=O)c2ccc3c(c2)C(=O)N(CC2CCCO2)C3=O)c1 (centres undefined) 103%
O=C(CNC(=O)c1ccc(Br)cc1)N=Nc1c(O)[nH]c2ccc([N+](=O)[O-])cc12 100%
CC(C)CNC(=O)c1ccccc1NC(=O)CN(c1ccccc1)S(=O)(=O)N(C)C 102%
COc1ccc(OC)c(NS(=O)(=O)c2ccc(-c3coc(C)n3)cc2)c1 97.3%
CCSc1nnc(NC(=O)CSc2nnc(CNC(=O)c3ccc(OC)cc3)o2)s1 102%
CCN(CC)CC(=O)NN=C(c1ccccc1)c1ccccc1 100%
COc1ccc(C)cc1NS(=O)(=O)c1ccc2c(c1)CCN2C(C)=O 99.4%
CC1=CCC2C(=O)N(c3ccc(C)c(Br)c3)C(=O)C2C1 (centres undefined) 109%
O=[N+]([O-])c1ccc(OCc2cnc(Cl)s2)c([N+](=O)[O-])c1 107%
O=C(Nc1ccc(NS(=O)(=O)c2ccccc2)cc1)c1ccc(Cl)cc1 49.9%
COc1cccc(C(=O)NCc2ccc3c(c2)cc(C)n3C)c1 109%
FC(F)(F)c1cc(-c2ccco2)nc(NCCc2ccccc2)n1 106%
Cc1nc2scc(C)n2c(=O)c1S(=O)(=O)NCc1ccc(F)cc1 107%
COc1ccc(C(=O)Nn2c(C)nc3ccccc3c2=O)cc1Br 98%
COc1ccc(CN(CCN(C)C)Cc2ccccc2)c(OC)c1 101%
CCOC(=O)N1CCC(n2c(SCC(=O)c3ccccc3)nc3ccsc3c2=O)CC1 93.2%
Cc1cnc(NS(=O)(=O)c2ccccc2)c(C)n1 98.8%
COc1ccc(NC(=O)CN(C)Cc2cccs2)cc1Cl 105%
COc1ccc(NC(=O)Cn2nnc(C(=O)NCc3ccccc3)c2N)cc1Cl 76.4%
O=C(CSc1nc(=O)[nH]c2c1CCCC2)Nc1ccc(F)cc1F 106%
CC(C)[C@H](NC(=O)N1c2ccccc2NC(=O)[C@@H]1C(C)C)C(=O)N[C@@H](Cc1c[nH]c2ccccc12)C(=O)O 105%
O=C(Nc1nc(-c2ccccc2)c(-c2ccccc2)s1)c1ccc(S(=O)(=O)N2CCCCC2)cc1 96.3%
COc1ccc(CCn2nnnc2C(C(C)C)N2CCN(c3ncccn3)CC2)cc1OC (centres undefined) 96.4%
COc1ccc(CCNC(=O)COc2cccc(-n3cnnn3)c2)cc1 108%
CCOC(=O)c1ccc(-c2nnc(-c3ccc(Cl)cc3Cl)o2)cc1 100%
Cc1ccc(NS(=O)(=O)c2c(C)[nH]c(C)c2C(=O)N2CCCCC2)c(Br)c1 101%
O=C(CN1CCN(S(=O)(=O)c2cc(Br)ccc2Br)CC1)NCc1ccccc1Cl 108%
Fc1ccc2nc(C3CCCCN3Cc3nc(CC4CC4)no3)[nH]c2c1 (centres undefined) 102%
COc1ccccc1-c1cc(N)n(S(=O)(=O)c2ccc(F)c(C)c2)n1 100%
CC(=O)c1ccc(NC(=O)Cn2cnc(S(=O)(=O)N3CCc4ccccc43)c2)cc1 94.8%
Cc1cc2oc(=O)cc(-c3ccccc3)c2c(C)c1-c1ccc(F)c(Cl)c1 105%
O=C(CSc1nnc(CNC(=O)c2ccc(F)cc2)o1)Nc1nccs1 99.5%
